Bioassay records deposited in PubChem BioAssay by several laboratories.
APP transl inh – inhibitors of APP translation via 5'UTR reporter, primary screen, APP 5'UTR luciferase, SH-SY5Y cells; SH-SY5Y APP 5'UTR-luciferase reporter, luminescence; inhibition, % at 2 µM; hit rate 0.82% among 190,000; AID 1285, 2008;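 active means inhibition above a set limit, derived from the sample mean plus 3 SD, cut at about 45% in these data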
Ba/F3 V617F tox – reduced viability of JAK2V617F-dependent Ba/F3 cells, primary screen, JAK2V617F inhibitor project, cell-based, Ba/F3 EpoR-JAK2V617F, luminescence | inhibition, % at 5.6 µM | ATP luminescence | AID 1446, 2008 | hit rate 1.1% among 220,000;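 active means inhibition above the campaign mean plus 3 SD over all tested compounds, cut at about 24% in these data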;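 further: cytokine-independent growth of Ba/F3 cells driven by EpoR plus mutant JAK2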
aSyn 5UTR inh – MLPCN primary screen, SNCA 5' untranslated region | hit rate 0.82% among 300,000 | AID 1813, 2009 | alpha-synuclein 5'UTR reporter, inhibitor activity | inhibition, % (tested at 7.5 µM); in the data active means inhibition above about 60%;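 further: H4 neuroglioblastoma cells stably carrying SNCA 5'UTR luciferase fusion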
KLF5 inhibitor – KLF5 expression inhibitors, primary screen, DLD-1 cells, luminescence | hit rate 0.23% among 290,000 | DLD-1 KLF5 promoter-luciferase reporter | inhibition, % at 5 µM;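 active means inhibition above a per-plate limit of that plate's mean compound inhibition plus 3 SD, cut at about 60% in these data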;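 further: higher means less KLF5 promoter-driven luciferase light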
BaF3 tox – parental Ba/F3 cell viability inhibition, counter-screen for JAK2V617F inhibitor project, murine pro-B, CellTiter-Glo luminescence | CellTiter-Glo ATP luminescence | inhibition, % at 5.6 µM | hit rate 1.1% among 220,000;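 active means inhibition above a per-campaign cutoff, the mean inhibition of all tested compounds plus 3 SD, cut at about 27% in these data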
IEC-6 cytotox – cytotoxicity in IEC-6 intestinal epithelial cells, primary screen, cytotoxicity control for KLF5 inhibitor project, cell-based, luminescence; IEC-6 cytotoxicity, luminescence viability; AID 1825, 2009; hit rate 0.78% among 290,000; inhibition, % at 5 µM; in the data active means inhibition above about 22%
BaF3 tox 2 – parental Ba/F3 cell viability inhibition, counter-screen for JAK2V617F inhibitor project, murine pro-B, CellTiter-Glo luminescence; shares compounds with Ba/F3 V617F tox; cells kept alive by added IL-3; inhibition, % at 5.6 µM; hit rate 31% among 580;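 active means cell growth inhibition above the hit limit set in the earlier mutant JAK2 cell screen, cut at about 27% in these data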
JAK2V617F confrm – viability loss in Ba/F3 EpoR-JAK2V617F cells, confirmation, JAK2V617F inhibitor project, cell-based, luminescence, triplicate | hit rate 66% among 580 | shares compounds with Ba/F3 V617F tox | inhibition, % at 5.6 µM | CellTiter-Glo luminescence;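 active means mean inhibition above the hit cutoff derived in the earlier primary screen, cut at about 25% in these data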;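 further: higher means lower luminescence from reduced cell ATP and viability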
Each line names hits and unclear results; the compound was inactive in the other large screens (follow-up assays come after a bar, where shown). Most compounds without a hit are left out; they make up all but 2.2% or so of the library.

COc1cc(/C(C)=N/NC(=O)c2cccc(S(=O)(=O)N3CCCC3)c2)cc(OC)c1OC	none (no result: APP transl inh, Ba/F3 V617F tox, BaF3 tox)
O=C(NC(NC1CCS(=O)(=O)C1)C(Cl)(Cl)Cl)c1ccc(Br)cc1 (configuration not stated)	Ba/F3 V617F tox 36.0 | BaF3 tox 2 inactive | JAK2V617F confrm 24.3
O=C(Nc1ccc(C#Cc2ccccc2)cc1)C1CC1	Ba/F3 V617F tox 38 | BaF3 tox 2 inactive | JAK2V617F confrm inactive
CCOC(=O)c1sc(Nc2ccccc2Cl)nc1C	none (no result: APP transl inh)
Cc1ccc(Cn2ccsc2=NC(=O)CCl)cc1	Ba/F3 V617F tox 69, IEC-6 cytotox 93 (no result: aSyn 5UTR inh) | BaF3 tox 2 inactive | JAK2V617F confrm 97
O=c1cnn([C@@H]2O[C@H](CO)[C@@H](O)[C@H]2O)c(=O)[nH]1	Ba/F3 V617F tox 36 | BaF3 tox 2 inactive | JAK2V617F confrm 68
O=c1cc(-c2ccccc2Cl)oc2cc(O)cc(O)c12	none
Cc1nn(Cc2ccccc2)c2ncccc12	none (no result: APP transl inh, Ba/F3 V617F tox, BaF3 tox)
COc1ccc(OC)c(C2CC(=O)c3c([nH]c(C(=O)OC(C)C)c3C)C2)c1 (configuration not stated)	APP transl inh 95, Ba/F3 V617F tox 68 | BaF3 tox 2 57 | JAK2V617F confrm 90
CN(C)S(=O)(=O)c1ccc(-c2csc(N/N=C/c3ccc(O)cc3)n2)cc1	Ba/F3 V617F tox 45 (no result: APP transl inh) | BaF3 tox 2 49 | JAK2V617F confrm 94
Cc1cc(C)c(S(=O)(=O)Nc2nccs2)c(C)c1	none (no result: APP transl inh, Ba/F3 V617F tox, BaF3 tox)
CCOc1ccc(NC(=O)CC(=O)Nc2ccc(OCC)cc2)cc1	none (no result: APP transl inh, Ba/F3 V617F tox, BaF3 tox)
Cc1ccc(SCC(=O)OC(C)C(=O)NCc2ccccc2)cc1 (configuration not stated)	none (no result: APP transl inh, Ba/F3 V617F tox, KLF5 inhibitor, BaF3 tox, IEC-6 cytotox)
Cc1ccc[n+](CC(=O)Nc2cc(C(F)(F)F)ccc2N2CCOCC2)c1	none
O=C(NC1CC1)c1sc2ccccc2c1Cl	none (no result: APP transl inh, Ba/F3 V617F tox, BaF3 tox)
CC(C)N(C(=O)Cn1cc(S(=O)(=O)CC(=O)Nc2ccccc2)c2ccccc21)C(C)C	none (no result: APP transl inh, Ba/F3 V617F tox, BaF3 tox)
c1ccc(CCNc2nc(-c3ccccn3)nc3ccccc23)cc1	Ba/F3 V617F tox 58.0 (no result: APP transl inh) | BaF3 tox 2 inactive | JAK2V617F confrm 88.0
Cc1nn(CC(=O)Nc2ccc(N3CCOCC3)cc2)c(C)c1Cl	none (no result: APP transl inh, Ba/F3 V617F tox, BaF3 tox)
Cc1cc(C)cc(OCC(=O)O/N=C(\N)c2cccnc2)c1	Ba/F3 V617F tox 34.8 (no result: APP transl inh) | BaF3 tox 2 inactive | JAK2V617F confrm inactive
Cc1nc([N+](=O)[O-])c(Sc2nc3ccccc3n2C)n1Cc1ccccc1	Ba/F3 V617F tox 28.2 | BaF3 tox 2 inactive | JAK2V617F confrm 91.5
Cc1cccc(N(Cc2ccccc2)C(=O)CCl)c1	Ba/F3 V617F tox 57 | BaF3 tox 2 inactive | JAK2V617F confrm 98
COC(=O)c1ccsc1NC(=O)CN1CCN(c2ncccn2)CC1	none (no result: APP transl inh, Ba/F3 V617F tox, BaF3 tox)
CC(C)n1c(SCC(=O)NC2CC2)nnc1C1CC1	none (no result: APP transl inh, Ba/F3 V617F tox, BaF3 tox)
CC1(c2ccccc2Cl)NC(=O)N(CC(=O)Nc2ccc(N3CCCCC3)cc2)C1=O (configuration not stated)	none (no result: APP transl inh, Ba/F3 V617F tox, KLF5 inhibitor, BaF3 tox, IEC-6 cytotox)
C#CC[N+](C)(C)CC#Cc1ccccc1	Ba/F3 V617F tox 39 | BaF3 tox 2 inactive | JAK2V617F confrm 42
O=C(N/N=C/c1cc([N+](=O)[O-])ccc1O)c1cccc2cc[nH]c12	Ba/F3 V617F tox 34, aSyn 5UTR inh 68 (no result: APP transl inh) | BaF3 tox 2 inactive | JAK2V617F confrm 28
CC1=CC(C)(C)Nc2ccc(OC(=O)CN3C(=O)CCC3=O)cc21	none
O=C1CC(c2ccccc2)=Nc2ccccc2N1	none
O=C(NCCCCCCNC(=O)c1ccc(Br)s1)c1ccc(Br)s1	Ba/F3 V617F tox 37 | BaF3 tox 2 inactive | JAK2V617F confrm inactive
CN(C)c1nc(N2CCN(c3ccc(F)cc3)CC2)c(C#N)c(=O)o1	Ba/F3 V617F tox 28 | BaF3 tox 2 inactive | JAK2V617F confrm inactive
CC(=O)c1ccc(Sc2nnnn2-c2ccccc2)c([N+](=O)[O-])c1	Ba/F3 V617F tox 44 | BaF3 tox 2 inactive | JAK2V617F confrm 83
O=C1C2C3C=CC(C3)C2C(=O)N1c1ccc2c(c1)OCO2 (configuration not stated)	Ba/F3 V617F tox 57 | BaF3 tox 2 inactive | JAK2V617F confrm inactive
CCCCN1CN(Cc2ccccc2)CNC1=S	Ba/F3 V617F tox 41 | BaF3 tox 2 inactive | JAK2V617F confrm inactive
O=C(NCCc1ccccc1)C(=O)NCC1OCCN1S(=O)(=O)c1ccc(F)cc1 (configuration not stated)	none (no result: APP transl inh, Ba/F3 V617F tox, BaF3 tox)
S=C(Nc1ccccc1)N(Cc1ccccc1)Cc1ccncc1	none
Cc1cccc(NC(=O)CSCC(=O)Nc2ccccc2N2CCCC2)c1	none (no result: APP transl inh, Ba/F3 V617F tox, BaF3 tox)
COc1ccc(OCC(O)CNC(C)c2ccccc2)cc1 (configuration not stated)	none (no result: APP transl inh, Ba/F3 V617F tox, BaF3 tox)
O=C(CN1C(=O)NC2(CCCCCC2)C1=O)Nc1ccc2c(c1)CCC2	none
O=C(c1ccccc1)c1ccccc1N1C(=O)C=CC1=O	Ba/F3 V617F tox 32 (no result: APP transl inh) | BaF3 tox 2 inactive | JAK2V617F confrm 26
c1ccc(-c2nnc3sc(CN4CCc5ccccc54)cn23)cc1	Ba/F3 V617F tox 35 | BaF3 tox 2 30 | JAK2V617F confrm 30
CCn1cc(CN2CCc3c([nH]c4ccccc34)C2c2cccc(OC)c2OC)c(C)n1 (configuration not stated)	none
CC(=O)n1cc(N(C(=O)CCl)c2ccccc2)c2ccccc21	Ba/F3 V617F tox 96, aSyn 5UTR inh 106 (no result: APP transl inh) | BaF3 tox 2 98 | JAK2V617F confrm 99
O=C(Nc1ccc(Cl)cc1)/C(=C/c1cccc(O)c1)c1nc2ccccc2s1	Ba/F3 V617F tox 68.3 | BaF3 tox 2 inactive | JAK2V617F confrm 98.3
Cc1ccc(C(=O)c2c(C)oc3c2C(=O)C(=O)c2ccccc2-3)cc1	Ba/F3 V617F tox 27 | BaF3 tox 2 inactive | JAK2V617F confrm 33
NC(=O)/C(=N\OC(=O)c1ccco1)c1nc(-c2ccc(Br)cc2)cs1	Ba/F3 V617F tox 31.2 | BaF3 tox 2 inactive | JAK2V617F confrm 30.7
COc1ccc(-n2nnnc2SCC(=O)c2ccc(O)c(O)c2)cc1	Ba/F3 V617F tox 52.3 | BaF3 tox 2 inactive | JAK2V617F confrm 79.2
C=CCn1c(Sc2ncc([N+](=O)[O-])s2)n[nH]c1=O	Ba/F3 V617F tox 77 (no result: APP transl inh) | BaF3 tox 2 inactive | JAK2V617F confrm inactive
Cc1cc(NC(=O)c2cccc(S(=O)(=O)N3c4ccccc4CC3C)c2)no1 (configuration not stated)	none (no result: APP transl inh)
Cc1ccc(C(=O)N2CCCC2)cc1S(=O)(=O)N1CCCCC1	none (no result: APP transl inh, Ba/F3 V617F tox, BaF3 tox)
CCOCCCNC(=O)c1cc2c(s1)-c1ccccc1SC2	none (no result: APP transl inh, Ba/F3 V617F tox, BaF3 tox)
